Source: PubChem BioAssay AID504905 (The Scripps Research Institute Molecular Screening Center, 2011)
Some of the results follow. The source made the active and inactive calls. Rule as the data show it: active = activation above about 17%; inactive = the rest.

biological target: 5-hydroxytryptamine receptor 5A (Homo sapiens) (UniProt P47898); experiment: activation of human 5-HT5A receptor – cell-based, luminescence, counter-screen for OPRM1-OPRD1 heterodimer agonist project (AID 504905); settings: HTR5A agonist counterscreen, at 9.3 µM, active compounds read high;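 also: 0% = vehicle-treated cells and 100% = reference agonist response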
Sequence (P47898 whole entry, looked up): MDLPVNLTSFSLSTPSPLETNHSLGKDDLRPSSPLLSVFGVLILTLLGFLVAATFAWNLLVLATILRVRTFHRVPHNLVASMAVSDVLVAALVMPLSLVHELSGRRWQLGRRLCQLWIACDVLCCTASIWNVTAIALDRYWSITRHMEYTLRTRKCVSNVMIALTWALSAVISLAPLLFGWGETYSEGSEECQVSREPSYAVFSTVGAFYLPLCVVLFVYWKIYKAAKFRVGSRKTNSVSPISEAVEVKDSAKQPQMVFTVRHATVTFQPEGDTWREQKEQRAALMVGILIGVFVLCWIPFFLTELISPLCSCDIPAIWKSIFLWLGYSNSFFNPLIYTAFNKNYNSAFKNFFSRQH

**Q.** Which activation does the source give for `C[C@]12CC[C@H](O)C[C@H]1CC[C@@H]1C2CC[C@]2(C)[C@@H](C3=CC(=O)OC3)[C@@H](O)C[C@]12O` (some centres undefined) here?
**A.** The activation was -0.48% (inactive).

**Q.** With `CCC1(C)CC(CCNCc2ccc(N(C)C)cc2)(c2ccc(F)cc2)CCO1` (centres undefined) as the compound, how does the activation read?
**A.** Its activation is 0.44% (inactive).

**Q.** With `COC1C(O)C(C)OC(OC2CCC3(C=O)C(CCC4C3CCC3(C)C(C5=CC(=O)OC5)CCC43O)C2)C1O` (centres undefined) as the compound, how does the activation read?
**A.** Its activation is 13.7% (inactive).

**Q.** How did the activation turn out when `CCOC(=O)C1(CCc2ccccc2)CCN(Cc2ccco2)CC1` was run?
**A.** Its activation is 3.8% (inactive).
